In PubChem BioAssay AID1847 (The Scripps Research Institute Molecular Screening Center, 2009):
The whole screen tested about 2,300 compounds, of which about 1,100 (48%) were called active. So high a share suggests a set chosen from earlier hits. These entries were drawn from the full list. Unmarked numbers belong to inactive results.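 Rule for the calls: active = inhibition above the mean inhibition of all tested sample wells plus 3 SD (cut at about 10% in these data); inactive = the rest.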

Target: Luciferin 4-monooxygenase (Photinus pyralis) (UniProt P08659)
Sequence (P08659 whole entry, looked up): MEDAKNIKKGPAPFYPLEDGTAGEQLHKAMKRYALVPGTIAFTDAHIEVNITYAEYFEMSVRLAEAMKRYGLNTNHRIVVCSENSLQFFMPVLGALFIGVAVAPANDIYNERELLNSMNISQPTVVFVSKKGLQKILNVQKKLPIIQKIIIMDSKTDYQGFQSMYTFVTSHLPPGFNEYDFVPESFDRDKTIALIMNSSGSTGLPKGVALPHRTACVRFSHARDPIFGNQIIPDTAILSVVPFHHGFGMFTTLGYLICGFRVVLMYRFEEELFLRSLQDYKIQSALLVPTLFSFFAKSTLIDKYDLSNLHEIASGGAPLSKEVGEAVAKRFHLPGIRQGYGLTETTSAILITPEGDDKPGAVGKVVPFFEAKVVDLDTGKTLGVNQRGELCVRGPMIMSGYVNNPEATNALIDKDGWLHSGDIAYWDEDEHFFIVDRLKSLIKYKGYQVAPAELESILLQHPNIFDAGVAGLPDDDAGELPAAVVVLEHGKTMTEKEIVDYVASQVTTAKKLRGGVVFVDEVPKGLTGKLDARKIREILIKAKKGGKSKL
Assay: firefly luciferase inhibitors, HSP90 counter-screen, confirmation, artefact control for HSP90 inhibitor project, biochemical, luminescence, triplicate (AID 1847);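 note: 0% = DMSO with luciferase and 100% = wells lacking luciferase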
Conditions: purified native firefly luciferase, at 5.9 µM, stronger effect = higher value

Compound | inhibition
COc1cccc(/C=C/c2ccc3ccccc3n2)c1OC(C)=O | -12.7%
Cn1c(-c2ccco2)nc2cc3ccccc3cc21 | 51.4% (active)
Cc1cc(C(=O)COC(=O)C2CC2)c(C)n1-c1ccc(F)cc1 | 88.4% (active)
Cc1ccc(C(=O)O/N=C(\N)c2ccccn2)cc1Cl | 79.1% (active)
Cc1ccsc1C(=O)OCC(=O)c1cc(C)n(CC2CCCO2)c1C (stereo not given) | 85.4% (active)
COc1ccc(C(=O)Nc2ccccc2C(=O)N/N=C/c2ccccc2OC)cc1 | 43.8% (active)
CC(C)CNC(=O)CC(NCC(C)C)C(=O)O (stereo not given) | -6.07%
CCOc1ccc(C2NC(=S)NC3=C2CCc2ccccc23)cc1 (stereo not given) | 27.2% (active)
Nc1ccc(-c2nnc(-c3ccccc3)o2)cc1 | -10.8%
COc1ccc(C(=O)Nc2ccccc2C(=O)N/N=C/c2ccc(O)c(OC)c2)cc1 | 93.5% (active)
O=C(OC1CCOC1=O)c1ccc(-c2nc3ccccc3s2)s1 (stereo not given) | 65.2% (active)
O=C(Nc1nc2ccccc2s1)c1ccc2c(c1)OCO2 | 56% (active)
COc1cc(SC)ccc1C(=O)Nc1nc(C)cs1 | 90.1% (active)
Clc1ccc2nc(CSc3ccccc3)cn2c1 | 53% (active)
Cc1ccc2nc(/C(C#N)=C\c3ccc(OC(=O)c4cccs4)cc3)[nH]c2c1 | -9.37%
COc1cc(NS(=O)(=O)c2ccc3ccccc3c2)c2ncccc2c1 | -7.83%
Cc1csc(SCC(=O)Nc2sccc2C#N)n1 | 8.6%
CCOC(=O)N1CCN(Cc2nc3c(c(=O)n(C)c(=O)n3C)n2Cc2ccccc2)CC1 | -8.93%
CCc1ccc2oc(-c3ccc(N)cc3)nc2c1 | 51% (active)
COc1ccc(/C=N/Nc2ccccc2C(=O)O)cc1 | 23.4% (active)
CCS(=O)(=O)c1cc([N+](=O)[O-])c(Sc2ccccc2N)s1 | 46% (active)
O=C(Cc1ccccc1)N1CCN(S(=O)(=O)c2ccc([N+](=O)[O-])cc2)CC1 | -3.47%
Cc1ccc(Nc2nc(-c3ccc(O)cc3O)cs2)nc1 | -25.8%
CCc1nc(SCC(=O)Nc2ccccc2OC)n[nH]1 | 0.13%
CCCCNC(=O)Nc1c(C)cc(SC#N)cc1C | -1.43%
COc1ccc(/C=C/c2noc(-c3ccccc3OC(C)=O)n2)cc1 | -12.5%
CCOc1c(Br)cc(/C=C2\C(=O)N(CCC#N)N=C2C)cc1OC | 29.9% (active)
CN(C)c1ccc(-n2cccc2/C=N/n2cnnc2)cc1 | -11.7%
Cc1ccc2nc(-c3ccc(Br)cc3)cn2c1 | 81.5% (active)
COc1ccc(-c2nc(-c3ccccc3)no2)c(OC)c1 | 81.7% (active)
